# Bioassay records: PubChem BioAssay, several laboratories
# VLA-4 inh: inhibition in a human VLA-4 binding assay. P13612. 330,000 compounds, 0.2% hits. VLA-4 expressing cells, ligand binding flow cytometry. inhibition, % (about 7 µM as worked out from the volumes in the protocol); in the data active = inhibition above about 50%
# A3G deaminase: blocks human APOBEC3G single-stranded DNA deamination | recombinant A3G, ssDNA deamination FAM/TAMRA fluorescence | inhibition, % at 20 µM | 330,000 compounds, 0.28% hits | Q9HC16;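 active = inhibition of at least 40% at 20 µM, with no more than 30% in the related APOBEC3A deaminase screen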;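 also: plate controls were DMSO wells with A3G for no effect and wells lacking A3G enzyme for full effect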
# Target sequence (Q9HC16 whole entry, looked up): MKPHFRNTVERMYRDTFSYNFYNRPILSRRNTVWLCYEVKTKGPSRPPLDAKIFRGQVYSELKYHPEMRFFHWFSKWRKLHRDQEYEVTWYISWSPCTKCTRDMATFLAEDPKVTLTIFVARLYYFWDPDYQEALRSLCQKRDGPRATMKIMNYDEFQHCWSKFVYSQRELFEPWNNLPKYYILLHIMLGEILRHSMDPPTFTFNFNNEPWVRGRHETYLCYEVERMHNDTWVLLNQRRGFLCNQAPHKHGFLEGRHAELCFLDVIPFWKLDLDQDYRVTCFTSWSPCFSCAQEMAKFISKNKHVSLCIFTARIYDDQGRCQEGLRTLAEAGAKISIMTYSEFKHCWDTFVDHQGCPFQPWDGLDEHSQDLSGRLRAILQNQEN
# GRK2 aptamer HTS: human GRK2 inhibition via aptamer displacement. P25098. bead flow cytometry, FAM-aptamer displacement from GRK2. inhibition of aptamer binding, % at 10 µM. 330,000 compounds, 0.59% hits;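 active = inhibition of aptamer binding above 40%, roughly 3 SD of noise, on plates passing a quality check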;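 also: median bead fluorescence of bound FAM aptamer so fluorescent compounds give negative values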
# A3A deaminase: blocks human APOBEC3A ssDNA deamination. 330,000 compounds, 0.41% hits. AID 493011. P31941. recombinant A3A, FAM/TAMRA ssDNA deamination fluorescence. inhibition, % at 20 µM;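 active = at least 40% inhibition at 20 µM here, with at most 30% in a related deaminase screen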;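 also: plate controls were A3A with DMSO for no effect and wells lacking A3A enzyme for full effect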
# Target sequence (P31941 whole entry, looked up): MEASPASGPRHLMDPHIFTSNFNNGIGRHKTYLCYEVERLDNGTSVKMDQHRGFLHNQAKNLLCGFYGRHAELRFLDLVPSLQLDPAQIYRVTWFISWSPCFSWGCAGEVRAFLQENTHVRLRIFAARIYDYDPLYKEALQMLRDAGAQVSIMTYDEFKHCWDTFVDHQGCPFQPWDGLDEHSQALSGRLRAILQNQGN
# A3A conf: APOBEC3A (human) deaminase inhibition, confirmed; AID 493151; 1,400 compounds, 63% hits; shares compounds with A3A deaminase; recombinant A3A, ssDNA deaminase UDG fluorescence assay; inhibition, % at 20 µM;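 active = inhibition reaching a set limit, 80% of the first screen's cutoff, at 20 µM in any replicate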;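 also: plate controls were DMSO wells with A3A for no effect and wells lacking A3A enzyme for full effect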
# UDG ctr A3A: UDG inhibition in APOBEC3A counter-screen; shares compounds with A3A deaminase; UDG counterscreen, FAM/TAMRA uracil oligo fluorescence; inhibition, % at 20 µM; 1,000 tested, under 10 active; AID 504714; call rule not given here
# Active calls of the source: *; i = inactive; x = not tested or not shown. This is a sample that favours compounds with a hit; in the whole collection about 1.4% have one here.
SMILES,VLA-4 inh,A3G deaminase,GRK2 aptamer HTS,A3A deaminase,A3A conf,UDG ctr A3A
CCCOc1ccc(/C=c2\sc3nc(-c4ccco4)nn3c2=O)cc1OCC,25,21,0,74*,30*,-3
CCN1C(=NCCc2cccs2)N[C@@H](c2cccs2)C(C(=O)OC)=C1C,-8,6,0,53*,66*,-2
COc1ccc(N2CC(C(=O)Nc3ccc(S(=O)(=O)N4CCOCC4)cc3)CC2=O)cc1 (stereo not drawn),9,9,1,48*,26,x
O=C(CSc1nnc(CNC(=O)c2ccco2)o1)c1ccc(Cl)cc1,-4,-7,0,5,x,x
COc1ccc(-n2c(=S)[nH]c3sc(-c4ccccc4)cc3c2=O)c(OC)c1,19,6,x,4,x,x
Cc1nc2ccc(S(=O)(=O)NC(C(=O)N3CCn4c3nc3ccccc34)C(C)C)cc2s1 (stereo not drawn),-7,-6,0,-3,x,x
Cn1cccc/c1=N\c1cccc[n+]1C,-2,24,1,49*,65*,-1
Cc1ccc(C)c(N2CCN(C(=O)CCc3nc(-c4ccccc4C)no3)CC2)c1,x,3,3,1,x,x
CCOC(=O)CSc1nc2c(sc(=S)n2-c2ccc(CC)cc2)c(=O)[nH]1,-9,-5,0,-4,x,x
CC(NC(=O)Cn1cccc1C(=O)c1ccccc1)c1ccccc1 (stereo not drawn),0,-7,0,-5,x,x
C[N+]1=C2CCCCCN2C(O)(c2ccccc2)C1 (stereo not drawn),10,19,0,69*,72*,0
CNS(=O)(=O)c1ccc(CCC(=O)N2CCN(c3ccccc3OC)CC2)cc1,4,-6,2,-6,x,x
CCOc1ccc(CN2C(=O)c3ccccc3C2=O)cc1C(=O)NC1CC(C)(C)NC(C)(C)C1,1,9,0,45*,64*,-3
Cc1cccc(CC(=O)N2CCC(N3CCC(C(=O)N4CCOCC4)CC3)CC2)c1,11,-5,1,98*,-6,-3
CC1=C(N2CCCCC2)CCC1=O,34,-5,0,1,x,x
O=C(NCc1cccnc1)c1ccc(COc2ccc(Cl)cc2Cl)o1,-5,-23,2,3,x,x
COc1ccc(CCNC(=O)CN(C2CCCCC2)S(C)(=O)=O)cc1OC,5,25,0,44*,58*,5
CC(C)c1ccc(OC(=O)c2cccc(S(=O)(=O)N3CCN(C)CC3)c2)cc1,2,42,0,75,x,x
COC(=O)c1c(NC(=O)c2ccc(C)o2)sc2c1CCCCC2,x,-2,x,-1,x,x
[O-]/C(=C(\C(=S)Nc1ccccc1F)[n+]1ccccc1)c1ccc(-c2ccccc2)cc1,7,-7,1,-2,x,x
CC1CN(C(=S)NC(=O)c2ccc(Cl)cc2)CC(C)O1 (stereo not drawn),0,-4,2,0,x,x
CC(=O)[C@]1(O)Cc2c(O)c3c(c(O)c2[C@@H](O[C@H]2C[C@H](N)[C@H](O)[C@H](C)O2)C1)C(=O)c1ccccc1C3=O,i,20,0,41*,46*,-2
N=C(N)Cc1ccccc1Sc1ccccc1,-16,1,0,42*,1,x
CC1=CC(C)C(C[N+]2(C)CCCCC2)C(C)C1 (stereo not drawn),15,13,0,58*,56*,-3
CC(C)N1C(=O)CC2(CC[N+](C)(CCOC(=O)C(c3ccccc3)c3ccccc3)CC2)C1=O (stereo not drawn),4,18,0,60*,27*,5
SMILES,VLA-4 inh,A3G deaminase,GRK2 aptamer HTS,A3A deaminase,A3A conf,UDG ctr A3A
CCOc1ncccc1C(=O)OCC(=O)N(CC)c1ccccc1,0,-6,2,74*,-1,2
COC(=O)c1cc(NC(=O)c2cc(C)oc2C)cc(C(=O)OC)c1,-2,1,0,4,x,x
COc1ccccc1CN1CC(C(=O)NCc2cccc(Cl)c2)CCC1=O (stereo not drawn),-69,0,0,-1,x,x
COc1cccc(C2=NO[C@@H]3C(=O)N(Cc4ccccc4)C(=O)[C@H]23)c1OC,-1,-1,2,1,x,x
Fc1ccc(Nc2ncnc3sc4c(c23)CCC4)cc1,1,-5,1,61*,0,2
CN(C)S(=O)(=O)c1ccc(NC(=O)CCCNC(=O)c2ccc(Cl)cc2)cc1,25,0,1,-1,x,x
CN(C)CCN1C(=O)C(=O)/C(=C(/O)c2ccccc2)C1c1ccccc1F (stereo not drawn),2,-4,0,72*,-5,1
CS(=O)(=O)c1ccc2sc(NC(=O)c3cc4ccccc4o3)nc2c1,-10,27,0,53*,24,x
NCC(O)CN(c1ccccc1)c1ccccc1 (stereo not drawn),-1,-4,0,-4,x,x
O=C(CSc1nc2ccccc2c(=O)n1-c1ccccc1)NCC1CCCO1 (stereo not drawn),48,18,0,50*,71*,-2
COC(=O)C1=C(C)N(Cc2ccccc2)C(=NCCCCO)N[C@H]1CCc1ccccc1,19,4,0,44*,67*,-3
O=C(Nc1ccncc1)Nc1cccc(C(F)(F)F)c1,-5,-5,0,-1,x,x
COC(=O)c1ccc2ccn(CC(=O)NC(C)C)c2c1,-6,13,1,74*,70*,-2
CSc1nc(-c2ccco2)nn1C(=O)Cc1ccccc1,-2,-3,4,94*,-2,-3
CCNc1nc(SC(C)C(=O)OC)nc(N(C)C)n1 (stereo not drawn),2,-4,2,1,x,x
Cn1c(-[n+]2c(-c3ccccc3)cc(-c3ccccc3)cc2-c2ccccc2)nc2cc([N+](=O)[O-])ccc21,2,9,0,46*,56*,0
Cc1sc2nc(SCC(=O)NCc3cccs3)[nH]c(=O)c2c1C,7,-4,1,1,x,x
CN1C(C(=O)Nc2ccc(C(=O)O)cc2)=C(O)c2ccccc2S1(=O)=O,6,-2,0,-1,x,x
COc1cc(OC)c(C(=O)N(CCc2ccccc2)Cc2ccccc2)cc1OC,-4,-2,0,65*,0,-2
COc1ccc(C2C(C(C)=O)=C(C)N=c3s/c(=C\c4ccc5c(c4)OCO5)c(=O)n32)c(OC)c1 (stereo not drawn),-3,4,3,50*,9,x
COc1ccc(CCCC(=O)Nc2cc(C)ccc2OC)cc1,3,11,1,60*,28,x
C=CC1=C(C(=O)O)N2C(=O)[C@@H](NC(=O)/C(=N\O)c3csc(N)n3)[C@H]2SC1 (stereo in doubt),13,18,10,89*,88*,x
COc1ccc(Cl)cc1C(=O)NNC(=O)c1csc(N2CCOCC2)n1,-3,-6,0,41*,-4,3
O=C(Nc1ccc(NC(=O)c2ccco2)cc1)c1ccco1,0,-5,2,3,x,x
Cc1ccc(OCCCCn2ccnc2)c(Cl)c1,0,-4,0,2,x,x
